Compounds with a hit are over-represented: about 2.4% of the library has one in this group of screens.
SENP8 block-1 – blocks human SENP8 cleavage of Nedd8 substrate. Q96LD8. recombinant SENP8, Nedd8 substrate fluorescence. inhibition, % at 20 µM. 360,000 tested, 0.64% active. AID 602440; in the data active = inhibition mostly above about 40%, no sharp cut-off; inactive = mostly below about 27%
SENP6 inh – SENP6 protease inhibition | Q9GZR1 | Recombinant SENP6 catalytic domain, aminoluciferin luminescence | inhibition, % at 10 µM | 330,000 tested, 1.8% active;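 active = inhibition above about 50% at the single tested dose, limit read from the data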
Target sequence (Q9GZR1 628-1112 limits assumed): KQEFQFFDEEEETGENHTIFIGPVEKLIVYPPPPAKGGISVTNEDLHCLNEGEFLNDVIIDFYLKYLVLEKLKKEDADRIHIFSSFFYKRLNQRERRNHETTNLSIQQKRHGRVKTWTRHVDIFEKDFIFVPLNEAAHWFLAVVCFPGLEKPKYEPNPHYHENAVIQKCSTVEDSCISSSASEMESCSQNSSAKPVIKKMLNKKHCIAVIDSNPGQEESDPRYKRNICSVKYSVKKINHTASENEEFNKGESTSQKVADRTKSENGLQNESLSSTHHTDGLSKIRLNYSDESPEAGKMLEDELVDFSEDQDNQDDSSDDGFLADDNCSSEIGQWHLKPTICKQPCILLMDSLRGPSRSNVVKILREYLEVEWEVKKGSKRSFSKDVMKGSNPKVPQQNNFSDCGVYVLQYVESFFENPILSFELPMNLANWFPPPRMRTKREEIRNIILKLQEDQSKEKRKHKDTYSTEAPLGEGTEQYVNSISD
SENP8 block-2 – blocks the human protease SENP8; Q96LD8; purified SENP8, Z-RLRGG-aminoluciferin cleavage, luminescence; inhibition, % at 10 µM; 330,000 tested, 1.2% active; AID 2540; in the data active = inhibition above about 50%
Platelet DG rel – modulates dense granule release in human platelets; human platelet-rich plasma, SFLLRN dense granule ATP release, luminescence; inhibition, %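 (compounds screened at 7.5 µM in platelet-rich plasma)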; 300,000 tested, 0.22% active;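 active = mean replicate score, as percent of positive control, at or above 50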
SENP7 block – blocks the human protease SENP7; Q9BQF6; recombinant SENP7, Z-RLRGG-aminoluciferin luminescence, 40 min; inhibition, % at 5 µM; 330,000 tested, 1.5% active;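 active = inhibition above about 50% at the single test dose, limit read from the data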
Numbers stand for hits; – = inactive; · = no result shown.

SMILES | SENP8 block-1 | SENP6 inh | SENP8 block-2 | Platelet DG rel | SENP7 block
CCOC(=O)c1ccc(NC2=CC(=O)C(=O)c3ccccc32)cc1 | 82.2 | – | – | – | –
O=c1c2c([nH]n1-c1ccccc1)CCSC2 | 46.3 | – | – | – | –
O=C(CN(Cc1ccc(Cl)cc1)C(=O)CNS(=O)(=O)c1ccc(F)cc1)NCC1CCCO1 (stereo not given) | – | – | – | – | –
CC1=NN(c2ccccc2)C(=O)C1 | 49 | – | – | – | –
CCC(COC)NC(=O)c1ccc(OC)c(OC2CCN(C(C)=O)CC2)c1 (stereo not given) | – | – | – | – | –
COc1cc(/C=N/NC(=O)c2cc(C)oc2C)ccc1O | – | – | – | – | –
O=C1Nc2ccccc2N2CCCC12 (stereo not given) | · | 68 | – | – | –
CCCC(=O)NC(c1ccco1)c1cc([N+](=O)[O-])c2cccnc2c1O (stereo not given) | 53.3 | – | – | – | –
N#CC1=C(N)N2C(=C(C#N)C1c1ccccc1)Sc1ccccc12 (stereo not given) | · | – | – | – | –
CCOc1ccc(-c2csc(NC(=O)c3ccco3)n2)cc1 | – | – | – | – | –
O=C1OC(N2C(=O)CC[C@H]2C(=O)Nc2ccc(F)c(F)c2)c2ccccc21 (stereo not given in full) | – | – | – | – | –
CN(C(=O)Nc1cccc([N+](=O)[O-])c1)c1ccccc1 | – | · | · | · | ·
NC(=O)CN1C(=O)NC2(CCOc3ccccc32)C1=O (stereo not given) | – | – | – | – | –
O=[N+]([O-])c1ccc(N2CCCC2)cc1NCc1ccccc1 | – | – | – | – | –
O=C(C(Cc1ccccc1)n1cccc1)N1CCN(c2ncccn2)CC1 (stereo not given) | – | – | – | 50 | –
CNC(C)C#Cc1ccc2oc3cc(C)c(C)cc3c(=O)c2c1 (stereo not given) | – | 84 | 69 | – | –
CC(=O)NC(C)(c1ccccc1)c1nc(-c2cc(F)cc(F)c2)cs1 (stereo not given) | – | · | · | · | ·
O=C1CCN(N=Nc2cccc(Cl)c2)N1 | · | – | – | 52.8 | –
CC(C)[C@@H](C(=O)NC1CCN(Cc2ccccc2)CC1)N1C(=O)N2CCc3c([nH]c4ccccc34)[C@@]2(C)C1=O | – | – | – | – | –
Cc1ccc(-n2cc(CN3CCC(O)(c4ccccn4)CC3)c(-c3ccc(F)cc3)n2)cc1 | – | – | – | – | –
CC(C)N(C(=O)CSc1nnc(C2CC2)n1C1CC1)c1ccccc1 | – | – | – | · | –
O=C(Nc1cccc(Cl)c1)Nc1cccc(C(=O)O)c1 | – | 95.7 | 87.3 | – | 93.0
CCN1C(=O)CS/C1=N\S(=O)(=O)c1ccccc1 | – | – | – | – | –
Cc1nn(CC(=O)NNC(=O)c2cccc(Br)c2)c(C)c1[N+](=O)[O-] | – | – | – | – | –
CCOC(=O)c1ccc(N/C=C\C(=O)c2cccc(OC)c2)cc1 | – | – | 66.4 | – | 86.3
SMILES | SENP8 block-1 | SENP6 inh | SENP8 block-2 | Platelet DG rel | SENP7 block
Cc1ccc(Oc2nc3ccccn3c(=O)c2/C=C(\C#N)C(=O)NC2CCS(=O)(=O)C2)c(C)c1 (stereo not given) | – | – | – | 51 | –
COc1ccc2c(c1OC)C(=O)OC2Nc1nc(-c2cc3cc(Br)ccc3oc2=O)cs1 (stereo not given) | – | 94.6 | 90.9 | – | 90.9
Nc1ccc(O)c2c1C(=O)c1ccccc1C2=O | 65 | – | – | – | –
CNC(=O)C(=O)N/N=C/c1cccnc1 | – | – | – | – | –
ClN=C1C=CC=CC1=NCl | 38 | · | · | · | ·
O=C(Nc1ccc(N2CCCC2)cc1)C(Cl)c1ccccc1 (stereo not given) | – | 66 | – | – | –
O=C(COC(=O)c1ccc(O)cc1)c1ccc2c(c1)OCCO2 | – | 87.2 | 69.6 | · | 57.1
Cc1[nH]c(=S)c(C#N)c(C)c1CCC#N | – | – | – | 76 | –
Clc1c(-c2nnc3n2CCCCC3)sc2ccccc12 | – | – | – | – | –
Cc1ccc2c(c1)C1C=CCC1C(C(=O)O)N2 (stereo not given) | · | · | · | – | ·
O=C(NCc1cccc(F)c1)C1CCC(=O)N(CC2CCCCC2)C1 (stereo not given) | – | – | – | – | –
COc1ccc(-c2cc3nnc(-c4ccccc4)nc3s2)cc1 | – | – | – | – | –
CC(/C=N/N1CCN(c2ccccn2)CC1)=C\c1ccccc1 | – | 59 | – | – | 63
CN(CC(=O)Nc1c(Cl)cccc1Cl)C(=O)CNC(=O)c1ccc2ccccc2c1 | – | – | – | – | –
O=C(c1sc2cc(Cl)ccc2c1Cl)N1CCN(CCc2ccccn2)CC1 | – | – | – | – | –
CCCCn1c(N)c(N(CC)C(=O)CN2C(=O)NC(C)(c3ccccc3)C2=O)c(=O)[nH]c1=O (stereo not given) | – | – | – | – | –
COc1ccc(NC(=O)/C(C#N)=C\c2ccc(N3CCOCC3)o2)cc1 | 45.0 | – | – | – | –
Cc1cc(/C=C2\SC(=S)N(C)C2=O)c(C)n1-c1ccccc1O | – | 87 | 70 | – | 77
CCN1C(=O)/C(=C\N2CCCCCC2)SC1=S | 46.3 | – | – | – | –
COC(=O)CCN1CCc2cc(N=Nc3ccc([N+](=O)[O-])cc3)ccc21 | – | – | – | – | 80
O=C(NNc1ccccc1[N+](=O)[O-])Nc1ccc(F)cc1F | – | – | – | – | –
CC(C)(Oc1ccc(Cl)cc1)C(=O)OCC(=O)N1CCN(c2ccccc2)CC1 | – | – | – | – | –
CCN1CCN(Cc2nc3c(c(=O)[nH]c(=O)n3C)n2Cc2ccccc2Cl)CC1 | – | – | – | 65 | –
Nc1n[nH]c(N)c1N=Nc1cccc(F)c1 | – | – | – | – | –
COc1c(Cl)c(=O)oc2ccc(Cl)cc12 | – | · | · | · | ·
SMILES | SENP8 block-1 | SENP6 inh | SENP8 block-2 | Platelet DG rel | SENP7 block
Cc1ccc(-c2cc(C(=O)NCc3ccco3)c3ccccc3n2)o1 | – | – | – | 56 | –
COc1ccccc1C(=O)Nc1nc2ccccc2[nH]1 | – | 97.9 | 96.7 | 57.2 | 101.3
CSc1ccc(NC(=O)Nc2ccccc2C(N)=O)cc1 | – | 97.0 | 91.6 | – | 95.4
CC1CCc2c(sc3ncn(CC(=O)N=Nc4c(O)[nH]c5ccccc45)c(=O)c23)C1 (stereo not given) | 44 | – | – | – | –
O=C(Cc1ccccc1)c1c[nH]c(C(=O)NCCCN2CCOCC2)c1 | – | – | – | – | –
CCOc1ccccc1C=C1SC(=S)N(CC)C1=O | 35.6 | · | · | · | ·
Cn1nccc1C(=O)N/N=C/c1cccnc1 | – | – | 61 | – | –
COc1ccc(CNC(=O)[C@H](C)NC(=O)C2CCN(C(=O)[C@@H](N)Cc3ccccc3)CC2)cc1 | – | – | – | – | –
CCN(C(=S)Nc1cc(S(=O)(=O)N2CCOCC2)ccc1Cl)c1cccc2ccccc12 | – | 77.2 | 57.9 | – | –
COc1cc(SC)ccc1C(=O)Nc1nc2ccccc2[nH]1 | – | 96.7 | 96.0 | 96.2 | 101.3
CCCC(=O)Nc1sc(-c2ccccc2)c(-c2ccccc2)c1C(=O)O | – | – | – | – | –
